Key:
Conditions in all cases: concentration: 1 μM, replicates: in singlicate; n = 1
SGK3 = test system: SGK3
SGK = test system: SGK
SIK2 = test system: SIK2
SIK = test system: SIK
SLK = test system: SLK
SNARK = test system: T1, SNARK
T1 construct: gene NUAK2

SNRK = test system: SNRK
SRC = test system: SRC
SRMS = test system: SRMS
SRPK1 = test system: SRPK1
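Further: KINOMEscan kinase panel screen.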

Row | Compound | %Inh (SGK3) [%] | %Inh (SGK) [%] | %Inh (SIK2) [%] | %Inh (SIK) [%] | %Inh (SLK) [%] | %Inh (SNARK) [%] | %Inh (SNRK) [%] | %Inh (SRC) [%] | %Inh (SRMS) [%] | %Inh (SRPK1) [%]
1 | Cc1ccc(NC(=O)Nc2ccccc2F)cc1-c1ccc(C(=O)Nc2ccncc2)cc1 [GSK1398477] | 0 | 0 | 22 | 15 | 34 | 0 | 0 | 27 | 0 | 52
2 | Fc1ccc(-c2nn3cccc(F)c3c2-c2ccncc2)cc1 [GW475620] | 0 | 0 | 12 | 3 | 16 | 0 | 0 | 1 | 0 | 3
3 | COc1nccc(-c2c(-c3ccc(F)cc3)ncn2CCCN2CCOCC2)n1 [SB-282852] | 0 | 13 | 0 | 0 | 30 | 0 | 0 | 0 | 0 | 0
4 | Nc1nccc(-c2c(-c3ccc(F)cc3)ncn2C2CCN(Cc3ccccc3)CC2)n1 [SB-219980] | 28 | 2 | 24 | 6 | 0 | 38 | 0 | 0 | 11 | 0
5 | COc1ccc(Nc2nccc(NCCNC(=O)Nc3cc(C)ccc3C)n2)cc1 [GSK1379899] | 0 | 0 | 0 | 0 | 27 | 0 | 0 | 0 | 0 | 34

From article PMC5540273 (PLoS ONE, 2017)
